Screening results deposited in PubChem BioAssay by National Center for Advancing Translational Sciences (NCATS).
Rows were chosen to be rich in hits. Some 2.4% of all compounds tested hit in one or more screens of this group.
S2 tox = viability counter-screen for ATXN expression inhibitors; S2 cells (HEK-293 line with an ATXN2-luciferase reporter) viability, CellTiter-Fluor protease fluorescence, 24 h; Potency, µM (top dose mostly 56.7 µM), hits mostly cytotoxic; 400,000 tested, 0.49% active; note: nearly all actives have a fitted effect of over 40% in size
TGFb SMAD3 inh = inhibitors of TGF-b signaling. HepG2 CAGA-GFP TGF-b/SMAD3 reporter, GFP fluorescence, 18 h; TGF-beta stimulated, 500 pg/mL final. Potency, µM (doses to about 46.1 µM), inactives show top-dose activity, negative = inhibition, most hits filed as inhibitors. 410,000 tested, 1.2% active; note: % is set by controls: 0 for no effect and ±100 for the full control effect; nearly all actives have a fitted effect of over 65% in size
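First, reporter cells (HEPG2 CAGA-GFP) rested 2 h at 37 degrees C. Next, compounds were pinned in and TGF-beta added to 500 pg/mL final. After 18 h, GFP was imaged per cell and summed per well.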
HepG2 tox = counter-screen for TGF-b inhibitors: cytotoxicity in HepG2 cells; 410,000 tested, 0.76% active; HepG2 CAGA-GFP viability, ATP luminescence, 18 h; AID 588856; Potency, µM (titrated, usually from 46.1 µM), inactives show top-dose activity change, negative = cytotoxicity, most hits filed as cytotoxic
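CellTiter-Glo luminescence gave cytotoxicity after 18 hours at 37 degrees C. The cells were HepG2 CAGA-GFP in 1% FBS DMEM, stimulated with 500 pg/mL TGF-beta after compound addition. %Activity was normalised to no-cell wells (complete cell-killing) and DMSO (no toxicity), and curves were fitted and classified.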
Apoferritin bind = binds horse apoferritin like a general anesthetic; 350,000 tested, 0.074% active; P02791; AID 485281; apoferritin/1-aminoanthracene competitive binding, fluorescence; Potency, µM (highest dose often 77.5 µM), for the others: at the highest dose activity change, negative = displacement, hits mostly inhibitors; note: % is set by controls: 0 for no effect and ±100 for the full control effect; nearly all actives have a fitted effect of over 20% in size
Target sequence (P02791 2-175 limits assumed): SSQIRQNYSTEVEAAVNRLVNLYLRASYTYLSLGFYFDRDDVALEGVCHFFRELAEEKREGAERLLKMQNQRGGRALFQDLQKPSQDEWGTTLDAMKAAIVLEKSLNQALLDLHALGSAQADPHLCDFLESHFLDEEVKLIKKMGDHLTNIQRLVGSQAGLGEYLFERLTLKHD
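10 uM apoferritin + 50% sat. 1-AMA, PBS; cpd 10 min RT; Ex380/Em535 endpoint; normalized to free probe vs complex; 4-param Hill fit; propofol titration as pos. ctrl.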
ATXN2 expr inh = reduces ATXN2 reporter expression in HEK-293 cells. HEK-293 ATXN2-luciferase reporter, luminescence, 24 h. 360,000 tested, 0.72% active. AID 1745845. Potency, µM (top dose mostly 57 µM), without a hit: at the highest dose activity change, negative = inhibition, most hits filed as inhibitors; note: % is set by controls: 0 for no effect and ±100 for the full control effect; nearly all actives have a fitted effect of over 55% in size
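qHTS (up to 57 uM final) was run with 24 h compound exposure of reporter cells at 37 °C. Each well was multiplexed: SteadyGlo luminescence measured ATXN2-luciferase expression after a fluorogenic Gly-Phe-AFC viability readout (25 uM final).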
* = called active by the depositor; i = inactive; ? = inconclusive; . = no result given; ! = not active in a repeat; [ ] = dose if it differs, or a comment. Calls come from the whole dose curve; as a rule, active = well fitted curve in the direction sought with a large enough effect; inconclusive = small, poorly fitted or top-dose-only effect, or another doubt; inactive = no such curve, though single readings can be large; an effect the other way counts as inactive or inconclusive. Potency is the fitted concentration of half-maximal effect.

SMILES | S2 tox | TGFb SMAD3 inh | HepG2 tox | Apoferritin bind | ATXN2 expr inh
CCCCOC(=O)NC1CCc2cc(OC)c(OC)c(OC)c2-c2ccc(SC)c(=O)cc21 (stereo not given) | 0.0377µM* | -80.0% | 0.1% | . | 0.8%
Cc1cc(C(C)(C)C)cc(C)c1S(=O)(=O)N1CC(=O)Nc2ccccc21 | i | ? | 12.6µM* | -14.0% | -17.3%
COc1ccc2[nH]c3c(N4CCC(O)(c5cccc(C(F)(F)F)c5)CC4)ncnc3c2c1 | ? | ? | -98.2% | 8.5% | 28.2µM*
O=C(O)c1cccc(S(=O)(=O)Nc2ccc([N+](=O)[O-])cc2O)c1 | ? | -4.1% | -15.9% | -12.1% | .
CCOC(=O)[C@]12CCC=C1N(CCC1=CCCCC1)C(=O)[C@H](CC(=O)NCc1ccc(OC)c(OC)c1)C2 | ? | . | . | . | 6.9%
Cc1ccc(S(=O)(=O)Nc2nc(-c3ccccc3)cs2)cc1 | i | -9.8% | 10.4% | -8.9% | -13.8%
Cc1cc(C)nc(SCC(=O)Nc2ccnc3ccccc23)n1 | i | -16.6% | -10.7% | -4.2% | -0.5%
COc1cc(C(=O)Oc2ccccc2/C=N/NC(=O)c2ccc(Cl)cc2)cc(OC)c1OC | ? | 7.08µM* | 5.7% | -9.7% | 0.0%
COc1ccc(OC)c(NC(=O)C2(C)CCN2Cc2cccc(OC)c2F)c1 (stereo not given) | ? | -18.8% | -9.6% | . | ?
Cc1ccccc1NC(=O)Cc1nc(COC(=O)c2ccc(NC(N)=O)cc2)cs1 | i | -1.7% | -1.8% | . | 9.4%
COc1ccc(/C=C/C(=O)CC(O)(c2ccccc2)C(F)(F)F)cc1 (stereo not given) | i | ? | 10µM* | -19.1% | -20.7%
Cc1cc(C)cc(NC(=O)C2CCCN2S(=O)(=O)c2ccc3nc(-c4ccccc4)[nH]c3c2)c1 (stereo not given) | . | ? | -28.5% | -13.5% | .
O=C(/C=C/c1ccccc1Cl)c1ccccc(=O)c1O | ? | ? | -31.7% | ? | 25.1µM*
Cc1cccc(OCC(=O)Nc2ccccc2OCc2cc(=O)n3ccccc3n2)c1 | . | 5.0% | -0.4% | -19.3% | .
COc1ccccc1OCc1ccc(C(=O)N2N=C(C(F)F)CC2(O)C(F)F)o1 (stereo not given) | i | 7.7% | -0.1% | ? | 14.0%
CN(C)c1ccc(NC(=O)Nc2csc3ccccc23)cc1 | i | -10.5% | -12.7% | ? | 52.2%
Cc1cccc(NC(=O)c2ccc(NCC3CCCO3)c([N+](=O)[O-])c2)n1 (stereo not given) | ? | -8.0% | -35.7% | 28.2µM* | 27.9%
CCOC(=O)c1c(C)[nH]c(C(=O)CSc2nnc(-c3ccncc3)n2CC)c1C | i | ? | -9.0% | 0.5% | -8.0%
COc1cc(=O)n2c(c1C(=O)NCc1ccco1)CCN(Cc1ccc(F)cc1Cl)CC2 | i | . | . | . | .
COc1ccccc1NC(=O)c1c(Nc2ccccc2F)sc(C(=O)Nc2cccc(Cl)c2)c1N | ? | 15.8µM* | -36.2% | 2.0% | ?
Cc1cc(C(=O)N/N=C/c2ccc([N+](=O)[O-])o2)c(C)o1 | ? | 17.8µM* | 11.2µM* | -0.2% | .
COc1ccccc1OCCNS(=O)(=O)c1ccc2oc3ccccc3c2c1 | i | ? | -13.6% | 24.6% | -15.2%
Cc1nc2ccn(Cc3ccco3)c(=O)c2cc1C(=O)NCc1ccc(Cl)cc1 | . | 10µM* | -19.8% | -16.4% | .
COc1ccc(OC)c(CNC(=O)C2CCCCN2S(=O)(=O)c2ccc(F)cc2)c1 (stereo not given) | i | 7.94µM* | -15.8% | 0.8% | -0.9%
COc1ccccc1-c1nc(SCc2ccccn2)n[nH]1 | i | -0.4% | 12.6µM* | -7.3% | 58.0%
SMILES | S2 tox | TGFb SMAD3 inh | HepG2 tox | Apoferritin bind | ATXN2 expr inh
Cc1ccc(CN2CCNC(=O)C2CC(=O)NC2CCCCCC2)cc1 (stereo not given) | i | -12.5% | -1.7% | ? | 2.6%
COc1ccc(Cl)cc1NC(=O)c1c(NCc2cccnc2)sc2c1CCC(C)C2 (stereo not given) | . | 8.91µM* | 10µM* | -20.3% | .
Cc1ccc(S(=O)(=O)/N=C2\C=C(Nc3cccc(C(=O)O)c3)C(=O)c3ccccc32)cc1 | ? | 12.6µM* | -111.0% | -3.6% | ?
O=C(CSc1n[nH]c(-c2ccccc2)n1)Nc1ncccn1 | i | -16.3% | 4.6% | -4.2% | -8.3%[11.3 µM]
O=C(Nc1cccc(-c2csc(Nc3cccc(C(F)(F)F)c3)n2)c1)c1ccccc1 | 25.1µM* | ? | -8.9% | -4.5% | ?
Nc1ccc([N+](=O)[O-])c(C(F)(F)F)c1 | i | . | . | . | 6.2%
CCOc1ccc(NC(=O)Cc2ccc(-n3c(C)nc4cccnc43)cc2)cc1 | . | -0.7% | -11.2% | -15.8% | .
Cc1cc(C)n(-c2nnc(Nc3ccc(C)c(Cl)c3)c3ccccc23)n1 | i | 10µM* | -21.1% | 41.6% | -5.1%
O=C(CCCn1c(=O)c2cccn2c2ccc(F)cc21)NCc1ccc(Cl)cc1 | . | 0.0% | -7.2% | -6.0% | .
N#Cc1ccc(-c2nc3ccc(Cl)cn3c2Cc2ccccc2C(F)(F)F)cc1 | i | ? | -19.2% | . | 11.5%
CCN1CCCC1CNCc1cc2ccc(SC)cc2nc1-c1cc(OC)ccc1OC (stereo not given) | i | . | . | . | .
CCc1ccc(NC(=O)CSc2nc3n[nH]c(C)c3c(=N)n2-c2ccccc2C)cc1 | ? | ? | 15.8µM* | -14.7% | -27.7%
COc1ccccc1-c1cc2nc(-c3ccccc3)cc(N3CCN(C(=O)c4ccco4)CC3)n2n1 | ? | 15.2% | 5.8% | . | 12.6µM*
Clc1ccc(C2=Nn3c(nnc3-c3cc(-c4ccccc4)n[nH]3)SC2)cc1 | . | ? | 15.8µM* | 1.8% | ?
Cc1ccc(-c2ccc(=O)n(CC(=O)N3CCN(c4cc(Cl)ccc4C)CC3)n2)cc1 | i | -9.9% | -2.5% | ? | -32.2%
Nc1nc(Nc2ccc(Cl)cc2)nc2ccccc12 | i | 17.8µM* | -48.3% | -22.4% | 44.5%
CS(=O)(=O)c1ccc(C(=O)OCC(=O)Nc2cc(C(F)(F)F)ccc2Cl)cc1[N+](=O)[O-] | . | 8.91µM* | -90.0% | . | .
CCCCCCn1c2c(c(=N)c3c1CCC3)CCC2 | i | ? | -8.5% | -11.1% | 8.91µM*
CN(C)c1ccc(-c2nc3ncc(Cl)c(N4CCN(CC(=O)Nc5nccs5)CC4)c3[nH]2)cc1 | . | . | . | . | 13.5%
O=C(c1cc(C2CC2)nc2ccc(Br)cc12)N1N=C(C(F)F)CC1(O)C(F)F (stereo not given) | ? | 7.94µM* | -94.0% | -16.7% | ?
CN1CCCN(C(=O)[C@@H]2C[C@@H](Sc3nc4ccccc4[nH]3)CN2Cc2ccc(-c3ccccc3)cc2)CC1 | i | . | . | . | .
COc1ccc(-c2nc3ccc(C)cn3c2CC(C)(C)C)cc1OC | . | ? | -51.6% | . | 28.2µM*
